# Data published in article PMC7862700, “An all-to-all approach to the identification of sequence-specific readers for epigenetic DNA modifications on cytosine”.
# Tests used:
# Experiment in all cases: DAPPL (digital affinity profiling via proximity ligation, sequencing); 10 mM Tris-HCl pH 7.5, 50 mM NaCl, 1 mM DTT, 4% glycerol, room temperature, 30 min; GST-TFs on glutathione beads, 16-mer random dsDNA library, 0.1% formaldehyde crosslink after washing; high values mean tight binding
# FLI1 = target: T1, FLI1 (Homo sapiens, UniProt Q01543 1-452); settings: protein: recombinant; tags: N-terminal GST; dsDNA, one strand shown
# T1 sequence: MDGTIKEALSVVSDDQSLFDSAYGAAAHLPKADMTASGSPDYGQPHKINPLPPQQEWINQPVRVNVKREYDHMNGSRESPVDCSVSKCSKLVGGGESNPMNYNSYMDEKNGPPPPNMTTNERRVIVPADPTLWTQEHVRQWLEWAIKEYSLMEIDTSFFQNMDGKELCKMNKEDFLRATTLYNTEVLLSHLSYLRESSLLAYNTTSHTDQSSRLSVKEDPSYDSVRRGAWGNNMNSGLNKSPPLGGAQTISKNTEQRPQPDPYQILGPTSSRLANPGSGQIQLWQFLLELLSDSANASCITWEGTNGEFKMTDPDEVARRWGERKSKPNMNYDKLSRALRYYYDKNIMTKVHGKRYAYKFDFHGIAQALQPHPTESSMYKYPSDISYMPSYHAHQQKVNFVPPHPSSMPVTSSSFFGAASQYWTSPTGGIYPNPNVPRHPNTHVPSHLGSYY
# Procedure, shortened: (§1)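 Binding signal is each hexamer's read frequency for a factor divided by its frequency in the tag-only sample. The factors were GST-fused human transcription factors from yeast, captured on glutathione beads, DNA-barcoded and pooled with that sample. Pools were incubated with 200 nmole of a random double-stranded 16-mer DNA library in Tris/NaCl/DTT/glycerol buffer at room temperature for 30 min, then washed, crosslinked with 0.1% formaldehyde, proximity-ligated with BsaI/T4 ligase (1 h, 37 °C), PCR-amplified and sequenced on an Illumina NextSeq500.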
# ELK1 = target: T2, ELK1 (Homo sapiens, UniProt P19419 1-428); settings: protein: recombinant; tags: N-terminal GST; dsDNA, one strand shown
# T2 sequence: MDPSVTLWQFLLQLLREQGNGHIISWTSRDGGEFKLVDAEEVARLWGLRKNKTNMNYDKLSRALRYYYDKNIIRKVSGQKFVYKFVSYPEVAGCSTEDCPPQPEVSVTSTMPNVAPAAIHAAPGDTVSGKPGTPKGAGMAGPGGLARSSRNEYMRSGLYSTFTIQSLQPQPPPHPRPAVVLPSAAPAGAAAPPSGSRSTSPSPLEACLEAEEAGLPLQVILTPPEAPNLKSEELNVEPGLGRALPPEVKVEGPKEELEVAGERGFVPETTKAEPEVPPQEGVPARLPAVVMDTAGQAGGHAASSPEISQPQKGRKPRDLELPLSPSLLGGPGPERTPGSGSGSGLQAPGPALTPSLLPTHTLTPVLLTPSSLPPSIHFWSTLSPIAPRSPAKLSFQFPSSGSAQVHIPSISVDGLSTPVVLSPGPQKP
# Procedure, shortened: as §1
# GABPA = target: T3, GABPA (Homo sapiens, UniProt Q06546 1-454); settings: protein: recombinant; tags: N-terminal GST; dsDNA, one strand shown
# T3 sequence: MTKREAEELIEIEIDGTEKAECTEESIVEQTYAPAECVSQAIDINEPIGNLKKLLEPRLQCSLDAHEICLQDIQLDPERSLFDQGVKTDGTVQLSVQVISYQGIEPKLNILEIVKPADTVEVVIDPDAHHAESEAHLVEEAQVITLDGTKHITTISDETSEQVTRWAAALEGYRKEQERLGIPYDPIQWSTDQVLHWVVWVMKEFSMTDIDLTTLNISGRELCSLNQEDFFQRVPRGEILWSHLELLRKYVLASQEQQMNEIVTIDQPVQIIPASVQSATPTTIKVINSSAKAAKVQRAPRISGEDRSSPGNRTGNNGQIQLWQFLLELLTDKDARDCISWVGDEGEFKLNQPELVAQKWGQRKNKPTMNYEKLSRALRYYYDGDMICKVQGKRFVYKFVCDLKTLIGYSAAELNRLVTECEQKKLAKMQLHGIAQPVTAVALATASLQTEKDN
# Procedure, shortened: as §1
# ERG = target: T4, ERG (Homo sapiens, UniProt P11308 1-479); settings: protein: recombinant; tags: N-terminal GST; dsDNA, one strand shown
# T4 sequence: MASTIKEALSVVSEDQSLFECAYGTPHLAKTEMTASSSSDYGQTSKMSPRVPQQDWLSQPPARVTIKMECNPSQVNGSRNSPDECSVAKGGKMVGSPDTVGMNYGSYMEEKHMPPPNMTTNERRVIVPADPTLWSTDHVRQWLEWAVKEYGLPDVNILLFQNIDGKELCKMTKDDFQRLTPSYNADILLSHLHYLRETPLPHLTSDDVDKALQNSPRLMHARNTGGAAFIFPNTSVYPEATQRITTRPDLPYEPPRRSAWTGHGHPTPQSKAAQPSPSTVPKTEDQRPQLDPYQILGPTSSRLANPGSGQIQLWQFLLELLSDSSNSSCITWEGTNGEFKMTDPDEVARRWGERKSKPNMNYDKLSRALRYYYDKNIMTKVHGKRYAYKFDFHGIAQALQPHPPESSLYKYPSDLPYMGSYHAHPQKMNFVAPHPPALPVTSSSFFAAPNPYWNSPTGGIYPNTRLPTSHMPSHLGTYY
# Procedure, shortened: as §1
# ELF1 = ELF1 (Homo sapiens, UniProt P32519 1-619); settings: protein: recombinant; tags: N-terminal GST; dsDNA, one strand shown
# Chain of ELF1 (P32519 whole entry): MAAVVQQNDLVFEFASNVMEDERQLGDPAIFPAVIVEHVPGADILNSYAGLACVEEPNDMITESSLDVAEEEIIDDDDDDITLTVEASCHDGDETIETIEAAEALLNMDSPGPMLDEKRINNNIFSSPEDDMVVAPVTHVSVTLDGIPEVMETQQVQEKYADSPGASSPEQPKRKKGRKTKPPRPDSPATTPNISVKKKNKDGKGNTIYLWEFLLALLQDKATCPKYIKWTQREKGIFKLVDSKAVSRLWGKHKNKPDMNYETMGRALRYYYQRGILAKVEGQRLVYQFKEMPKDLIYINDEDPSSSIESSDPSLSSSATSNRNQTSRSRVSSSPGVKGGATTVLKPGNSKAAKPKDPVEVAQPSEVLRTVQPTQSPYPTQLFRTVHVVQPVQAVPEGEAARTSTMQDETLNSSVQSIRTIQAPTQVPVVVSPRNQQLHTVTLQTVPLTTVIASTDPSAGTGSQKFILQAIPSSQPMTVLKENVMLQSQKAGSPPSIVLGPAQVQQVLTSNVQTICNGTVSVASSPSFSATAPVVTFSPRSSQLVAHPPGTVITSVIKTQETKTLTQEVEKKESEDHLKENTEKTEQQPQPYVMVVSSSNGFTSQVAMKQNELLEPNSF
# Procedure, shortened: as §1
# EHF = target: T5, EHF (Homo sapiens, UniProt Q9NZC4 1-300); settings: protein: recombinant; tags: N-terminal GST; dsDNA, one strand shown
# T5 sequence: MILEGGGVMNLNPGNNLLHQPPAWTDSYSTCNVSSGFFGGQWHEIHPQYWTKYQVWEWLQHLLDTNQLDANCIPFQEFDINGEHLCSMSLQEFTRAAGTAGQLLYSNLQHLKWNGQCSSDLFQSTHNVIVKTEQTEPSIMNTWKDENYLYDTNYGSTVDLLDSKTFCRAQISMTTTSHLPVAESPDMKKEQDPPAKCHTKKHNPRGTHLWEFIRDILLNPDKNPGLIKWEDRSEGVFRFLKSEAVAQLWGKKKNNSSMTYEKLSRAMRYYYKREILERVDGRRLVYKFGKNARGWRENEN
# Procedure, shortened: as §1
# SPI1 = SPI1 (Homo sapiens, UniProt P17947 1-270); settings: protein: recombinant; tags: N-terminal GST; dsDNA, one strand shown
# Procedure, shortened: as §1
# SPIB = SPIB (Homo sapiens, UniProt Q01892 1-262); settings: protein: recombinant; tags: N-terminal GST; dsDNA, one strand shown
# Chain of SPIB (Q01892 whole entry): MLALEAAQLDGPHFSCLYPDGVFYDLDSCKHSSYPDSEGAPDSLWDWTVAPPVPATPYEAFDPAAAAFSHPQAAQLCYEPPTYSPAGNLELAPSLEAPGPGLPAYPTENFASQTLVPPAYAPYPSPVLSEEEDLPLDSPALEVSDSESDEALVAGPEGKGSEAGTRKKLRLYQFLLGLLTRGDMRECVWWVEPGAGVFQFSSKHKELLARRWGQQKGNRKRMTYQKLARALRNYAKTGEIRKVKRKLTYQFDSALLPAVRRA
# Procedure, shortened: as §1
# ELK3 = target: T6, ELK3 (Homo sapiens, UniProt P41970 1-407); settings: protein: recombinant; tags: N-terminal GST; dsDNA, one strand shown
# T6 sequence: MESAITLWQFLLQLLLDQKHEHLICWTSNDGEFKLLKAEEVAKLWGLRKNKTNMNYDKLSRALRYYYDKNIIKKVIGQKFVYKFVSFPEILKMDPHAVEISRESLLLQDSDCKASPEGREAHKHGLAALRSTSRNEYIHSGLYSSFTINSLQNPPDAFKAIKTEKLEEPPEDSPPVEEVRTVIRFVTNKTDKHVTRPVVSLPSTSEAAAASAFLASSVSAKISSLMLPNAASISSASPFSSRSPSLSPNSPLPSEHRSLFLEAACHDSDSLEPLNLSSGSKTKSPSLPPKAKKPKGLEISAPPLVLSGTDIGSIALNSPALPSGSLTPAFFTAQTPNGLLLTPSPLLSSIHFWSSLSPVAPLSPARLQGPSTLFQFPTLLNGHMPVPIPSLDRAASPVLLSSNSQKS
# Procedure, shortened: as §1
# FEV = target: T7, FEV (Homo sapiens, UniProt Q99581 1-238); settings: protein: recombinant; tags: N-terminal GST; dsDNA, one strand shown
# T7 sequence: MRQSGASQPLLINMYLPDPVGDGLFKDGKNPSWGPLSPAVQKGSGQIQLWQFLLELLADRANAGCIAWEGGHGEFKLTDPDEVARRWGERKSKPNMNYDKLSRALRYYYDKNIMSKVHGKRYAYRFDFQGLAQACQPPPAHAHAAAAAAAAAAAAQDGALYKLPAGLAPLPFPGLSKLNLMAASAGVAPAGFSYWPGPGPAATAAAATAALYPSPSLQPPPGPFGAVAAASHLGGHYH
# Procedure, shortened: as §1
# ETV5 = ETV5 (Homo sapiens, UniProt P41161 1-510); settings: protein: recombinant; tags: N-terminal GST; dsDNA, one strand shown
# Chain of ETV5 (P41161 whole entry): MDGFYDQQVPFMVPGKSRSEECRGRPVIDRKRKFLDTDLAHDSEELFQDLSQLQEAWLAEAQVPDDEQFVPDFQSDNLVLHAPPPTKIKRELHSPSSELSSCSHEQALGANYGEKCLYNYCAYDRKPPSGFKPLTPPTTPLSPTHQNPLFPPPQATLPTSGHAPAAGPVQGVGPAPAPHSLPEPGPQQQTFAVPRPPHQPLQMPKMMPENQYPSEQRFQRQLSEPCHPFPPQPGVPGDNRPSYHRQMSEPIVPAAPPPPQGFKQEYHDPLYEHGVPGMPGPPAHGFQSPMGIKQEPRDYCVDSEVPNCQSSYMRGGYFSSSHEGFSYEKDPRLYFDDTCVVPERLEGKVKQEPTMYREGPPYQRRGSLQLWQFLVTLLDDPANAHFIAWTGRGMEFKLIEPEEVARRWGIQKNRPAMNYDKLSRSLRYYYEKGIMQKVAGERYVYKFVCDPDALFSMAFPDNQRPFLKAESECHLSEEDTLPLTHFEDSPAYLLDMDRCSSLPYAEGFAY
# Procedure, shortened: as §1
# HSF1 = HSF1 (Homo sapiens, UniProt Q00613 1-529); settings: protein: recombinant; tags: N-terminal GST; chain copies: 3; dsDNA, one strand shown
# Chain of HSF1 (Q00613 whole entry): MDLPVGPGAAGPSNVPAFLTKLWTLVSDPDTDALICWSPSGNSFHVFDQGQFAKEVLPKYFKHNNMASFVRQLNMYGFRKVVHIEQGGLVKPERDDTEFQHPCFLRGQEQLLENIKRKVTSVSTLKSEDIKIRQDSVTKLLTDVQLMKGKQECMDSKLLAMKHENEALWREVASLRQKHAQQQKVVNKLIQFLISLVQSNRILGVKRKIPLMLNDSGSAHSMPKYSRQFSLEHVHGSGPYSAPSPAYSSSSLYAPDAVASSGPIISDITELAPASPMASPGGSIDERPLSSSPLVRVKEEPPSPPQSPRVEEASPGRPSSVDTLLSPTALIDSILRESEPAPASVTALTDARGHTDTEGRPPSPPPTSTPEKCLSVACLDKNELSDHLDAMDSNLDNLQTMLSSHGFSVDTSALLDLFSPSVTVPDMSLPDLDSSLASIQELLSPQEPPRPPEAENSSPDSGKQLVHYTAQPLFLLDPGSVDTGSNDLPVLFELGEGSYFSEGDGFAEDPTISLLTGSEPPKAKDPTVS
# Procedure, shortened: as §1
# SPIC = target: T8, SPIC (Homo sapiens, UniProt Q8N5J4 1-248); settings: protein: recombinant; tags: N-terminal GST; dsDNA, one strand shown
# T8 sequence: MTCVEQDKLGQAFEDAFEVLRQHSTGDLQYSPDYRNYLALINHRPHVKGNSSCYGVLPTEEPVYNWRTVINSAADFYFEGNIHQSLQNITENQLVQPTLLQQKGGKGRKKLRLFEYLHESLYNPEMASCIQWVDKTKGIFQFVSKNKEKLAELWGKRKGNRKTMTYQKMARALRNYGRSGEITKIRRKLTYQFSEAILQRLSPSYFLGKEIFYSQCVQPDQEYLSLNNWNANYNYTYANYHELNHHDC
# Procedure, shortened: as §1
# ELF4 = ELF4 (Homo sapiens, UniProt Q99607 1-663); settings: protein: recombinant; tags: N-terminal GST; dsDNA, one strand shown
# Chain of ELF4 (Q99607 whole entry): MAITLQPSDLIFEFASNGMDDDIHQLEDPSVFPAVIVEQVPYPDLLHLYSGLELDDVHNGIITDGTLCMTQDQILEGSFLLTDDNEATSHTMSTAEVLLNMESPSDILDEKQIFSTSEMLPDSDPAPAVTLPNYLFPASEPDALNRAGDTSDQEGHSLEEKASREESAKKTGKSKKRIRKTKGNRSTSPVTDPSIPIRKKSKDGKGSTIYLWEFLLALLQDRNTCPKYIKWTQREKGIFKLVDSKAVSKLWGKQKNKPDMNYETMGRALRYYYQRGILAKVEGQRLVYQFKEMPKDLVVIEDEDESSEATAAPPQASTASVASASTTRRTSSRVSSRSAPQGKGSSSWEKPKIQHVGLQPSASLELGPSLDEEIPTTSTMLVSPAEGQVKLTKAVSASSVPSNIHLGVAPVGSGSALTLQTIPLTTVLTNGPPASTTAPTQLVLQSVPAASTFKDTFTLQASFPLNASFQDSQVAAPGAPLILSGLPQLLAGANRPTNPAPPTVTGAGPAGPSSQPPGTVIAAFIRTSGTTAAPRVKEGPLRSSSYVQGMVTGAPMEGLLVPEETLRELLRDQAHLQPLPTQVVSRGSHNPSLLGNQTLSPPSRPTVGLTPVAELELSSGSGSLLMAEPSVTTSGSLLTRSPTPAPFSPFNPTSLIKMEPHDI
# Procedure, shortened: as §1
# ELK4 = target: T9, ELK4 (Homo sapiens, UniProt P28324-2 1-405); settings: protein: recombinant; tags: N-terminal GST; dsDNA, one strand shown
# T9 sequence: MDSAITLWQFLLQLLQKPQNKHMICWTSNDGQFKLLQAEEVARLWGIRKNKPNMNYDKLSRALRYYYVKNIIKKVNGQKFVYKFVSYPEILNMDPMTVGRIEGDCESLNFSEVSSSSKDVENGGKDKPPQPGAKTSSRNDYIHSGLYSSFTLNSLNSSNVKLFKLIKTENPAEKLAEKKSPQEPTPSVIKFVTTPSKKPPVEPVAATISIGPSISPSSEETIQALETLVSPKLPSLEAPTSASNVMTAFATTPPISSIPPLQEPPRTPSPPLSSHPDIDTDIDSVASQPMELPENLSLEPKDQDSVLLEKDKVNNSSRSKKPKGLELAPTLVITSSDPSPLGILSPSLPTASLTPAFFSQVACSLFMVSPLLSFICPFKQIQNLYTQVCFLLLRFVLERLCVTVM
# Procedure, shortened: as §1
# ETV2 = target: T10, ETV2 (Homo sapiens, UniProt O00321 1-342); settings: protein: recombinant; tags: N-terminal GST; dsDNA, one strand shown
# T10 sequence: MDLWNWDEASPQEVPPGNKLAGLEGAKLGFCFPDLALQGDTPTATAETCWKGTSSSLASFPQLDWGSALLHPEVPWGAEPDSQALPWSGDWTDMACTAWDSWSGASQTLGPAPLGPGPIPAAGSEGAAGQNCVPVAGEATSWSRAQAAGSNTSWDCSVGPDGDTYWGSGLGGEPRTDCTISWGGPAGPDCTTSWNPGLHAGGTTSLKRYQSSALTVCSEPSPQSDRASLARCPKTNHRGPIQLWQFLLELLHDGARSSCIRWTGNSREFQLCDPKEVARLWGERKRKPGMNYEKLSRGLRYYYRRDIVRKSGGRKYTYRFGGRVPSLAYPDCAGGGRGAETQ
# Procedure, shortened: as §1
# ELF3 = target: T11, ELF3 (Homo sapiens, UniProt P78545 1-371); settings: protein: recombinant; tags: N-terminal GST; dsDNA, one strand shown
# T11 sequence: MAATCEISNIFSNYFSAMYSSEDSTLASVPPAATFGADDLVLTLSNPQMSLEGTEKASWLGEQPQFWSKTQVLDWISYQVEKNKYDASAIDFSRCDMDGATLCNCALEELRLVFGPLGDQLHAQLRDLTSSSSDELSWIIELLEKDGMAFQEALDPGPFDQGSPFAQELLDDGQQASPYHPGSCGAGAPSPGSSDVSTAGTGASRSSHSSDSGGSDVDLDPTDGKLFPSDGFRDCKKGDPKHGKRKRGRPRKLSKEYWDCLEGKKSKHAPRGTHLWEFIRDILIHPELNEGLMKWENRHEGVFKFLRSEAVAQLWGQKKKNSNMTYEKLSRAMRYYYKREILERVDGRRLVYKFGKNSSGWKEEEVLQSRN
# Procedure, shortened: as §1
# CRX = CRX (Homo sapiens, UniProt O43186 1-299); settings: protein: recombinant; tags: N-terminal GST; dsDNA, one strand shown
# Chain of CRX (O43186 whole entry): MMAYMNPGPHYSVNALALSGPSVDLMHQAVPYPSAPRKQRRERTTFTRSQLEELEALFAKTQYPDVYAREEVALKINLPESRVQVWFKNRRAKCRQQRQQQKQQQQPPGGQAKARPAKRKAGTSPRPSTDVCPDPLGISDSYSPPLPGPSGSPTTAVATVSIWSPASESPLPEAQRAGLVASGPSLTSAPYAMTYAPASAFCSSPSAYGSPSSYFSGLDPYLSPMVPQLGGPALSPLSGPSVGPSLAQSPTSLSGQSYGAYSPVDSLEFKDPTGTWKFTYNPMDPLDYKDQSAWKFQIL
# Procedure, shortened: as §1
# ETV1 = ETV1 (Homo sapiens, UniProt P50549 1-477); settings: protein: recombinant; tags: N-terminal GST; dsDNA, one strand shown
# Chain of ETV1 (P50549 whole entry): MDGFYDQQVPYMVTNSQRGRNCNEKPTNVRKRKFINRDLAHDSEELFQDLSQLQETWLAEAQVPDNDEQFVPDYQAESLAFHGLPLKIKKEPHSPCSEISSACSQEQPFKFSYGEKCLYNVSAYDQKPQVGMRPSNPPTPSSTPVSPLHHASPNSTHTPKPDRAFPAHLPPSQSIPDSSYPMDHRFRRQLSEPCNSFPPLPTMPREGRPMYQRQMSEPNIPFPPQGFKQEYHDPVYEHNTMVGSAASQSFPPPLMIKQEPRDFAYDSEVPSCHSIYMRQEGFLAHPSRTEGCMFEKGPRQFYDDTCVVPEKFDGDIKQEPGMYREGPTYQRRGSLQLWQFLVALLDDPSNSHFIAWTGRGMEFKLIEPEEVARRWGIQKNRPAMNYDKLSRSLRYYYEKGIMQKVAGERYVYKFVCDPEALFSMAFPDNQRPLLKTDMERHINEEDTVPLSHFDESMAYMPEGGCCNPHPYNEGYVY
# Procedure, shortened: as §1
sequence,measurement,setting,value
CCATCT,binding signal,FLI1,"1.3 fold enrichment (6-mer frequency, TF over GST control)"
same,binding signal,ELK1,"1.44 fold enrichment (6-mer frequency, TF over GST control)"
same,binding signal,GABPA,"1.32 fold enrichment (6-mer frequency, TF over GST control)"
same,binding signal,ERG,"1.26 fold enrichment (6-mer frequency, TF over GST control)"
same,binding signal,ELF1,"1.38 fold enrichment (6-mer frequency, TF over GST control)"
same,binding signal,EHF,"1.33 fold enrichment (6-mer frequency, TF over GST control)"
same,binding signal,SPI1,"1.21 fold enrichment (6-mer frequency, TF over GST control)"
same,binding signal,SPIB,"1.28 fold enrichment (6-mer frequency, TF over GST control)"
same,binding signal,ELK3,"1.28 fold enrichment (6-mer frequency, TF over GST control)"
same,binding signal,FEV,"1.27 fold enrichment (6-mer frequency, TF over GST control)"
same,binding signal,ETV5,"1.29 fold enrichment (6-mer frequency, TF over GST control)"
same,binding signal,HSF1,"1.31 fold enrichment (6-mer frequency, TF over GST control)"
same,binding signal,SPIC,"1.35 fold enrichment (6-mer frequency, TF over GST control)"
same,binding signal,ELF4,"1.25 fold enrichment (6-mer frequency, TF over GST control)"
same,binding signal,ELK4,"1.4 fold enrichment (6-mer frequency, TF over GST control)"
same,binding signal,ETV2,"1.39 fold enrichment (6-mer frequency, TF over GST control)"
same,binding signal,ELF3,"1.34 fold enrichment (6-mer frequency, TF over GST control)"
same,binding signal,CRX,"1.28 fold enrichment (6-mer frequency, TF over GST control)"
same,binding signal,ETV1,"1.34 fold enrichment (6-mer frequency, TF over GST control)"
